# Laboratory results from PubChem BioAssay (NCI).
# The panel holds about 83,000 compounds, 20% with a hit somewhere; the sample as a whole holds those more often.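 The endpoint reported here, percent growth, reads 100 for growth as untreated, 0 for no net growth and -100 for all cells dead.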 Unmarked numbers belong to inactive results. Active and inactive are the calls of the source. The calls were made as follows: active = growth percent below 10; inactive = the rest.
# Key:
# Assay in all cases: NCI-60 one-dose screen, 48 h (100 = growth as untreated, 0 = no growth, -100 = all killed)
# Conditions in all cases: 10 µM unless noted
# [1] = system: HCT-15 colon
# [2] = system: HT29 colon
# [3] = system: SNB-75 CNS
# [4] = system: U251 CNS
# [5] = system: PC-3 prostate
# [6] = system: SK-MEL-5 melanoma
# [7] = system: UACC-62 melanoma
# [8] = system: LOX IMVI melanoma
# [9] = system: SK-MEL-28 melanoma
# [10] = system: SK-MEL-2 melanoma
# [11] = system: EKVX NSCLC
# [12] = system: SN12C renal
# [13] = system: UO-31 renal
# [14] = system: TK-10 renal
# [15] = system: ACHN renal
# [16] = system: CAKI-1 renal
# [17] = system: A498 renal
# [18] = system: CCRF-CEM leukemia
# [19] = system: MOLT-4 leukemia
# [20] = system: SNB-19 CNS
Compound,growth [1],growth [2],growth [3],growth [4],growth [5],growth [6],growth [7],growth [8],growth [9],growth [10],growth [11],growth [12],growth [13],growth [14],growth [15],growth [16],growth [17],growth [18],growth [19],growth [20]
COc1ccccc1-[n+]1cc(-c2ccc(-c3ccccc3)cc2)n2c1CCCCC2,66%,1.07% (active),16%,10.6%,1.3% (active),-78.8% (active),2.5% (active),11.3%,27.8%,-27% (active),9.1% (active),0.949% (active),74.7%,7.69% (active),32.5%,72.6%,9.77% (active),17.2%,9.4% (active),
C[N+](C)(C)CCCCCCCCCC[N+](C)(C)C,107%,,89.3%,91.1%,89.3%,97.4%,91.7%,84.7%,104%,,96.3%,85.9%,96.1%,,112%,104%,123%,72.4%,,98.7%
CCN(CC)CCCCCCCCNc1c2ccc(Cl)cc2nc2ccc(OC)cc12,-39% (active),,-85.6% (active),,-56.4% (active),-97.7% (active),-82.1% (active),-78.2% (active),-85.8% (active),,-12.2% (active),-19.7% (active),-56.2% (active),,-58% (active),-1.58% (active),-92.5% (active),-26.5% (active),-45.8% (active),-30.9% (active)
O=C(CCl)Nc1ccc2c(c1)C(=O)c1ccccc1C2=O,-38.8% (active),-63.6% (active),41.7%,-56.3% (active),-12.6% (active),-82.8% (active),-54.9% (active),-81% (active),35.4%,19.1%,57%,-21.3% (active),46.6%,,-67.8% (active),0.23% (active),44%,-46.2% (active),-29.1% (active),
CNC(=O)c1c(NC(=O)c2cccc(C(F)(F)F)c2)sc2c1CCC(=O)C2,-37% (active),4.59% (active),-7.71% (active),2.7% (active),-46.4% (active),-68.3% (active),-41.1% (active),-49.6% (active),7.1% (active),-16.5% (active),4.31% (active),3.13% (active),-94.3% (active),,-66.9% (active),-22.5% (active),-5.84% (active),-0.844% (active),-7.92% (active),
CCCCCCCCCCCCCC,106%,,72.4%,,88.1%,108%,,94.9%,106%,,95.2%,,98.6%,,111%,98.9%,,90.4%,111%,
COc1ccc(N=C2CSc3nnc(-c4cc(F)c(Cl)cc4Cl)n3N2)cc1,5.01% (active),-66.9% (active),-60.6% (active),-52.2% (active),-55% (active),-63.1% (active),20.9%,-42.1% (active),,25.8%,10.8%,7.26% (active),-69.5% (active),-48.1% (active),,-11.2% (active),-41.7% (active),-24.4% (active),-4.82% (active),
ClCCn1cnc2c(SCc3ccccc3Cl)ncnc21,21.3%,26.3%,79.2%,30.4%,38.7%,38.4%,33.7%,7.06% (active),47.3%,,66.8%,44.8%,,34.4%,38.4%,47.6%,39%,24.2%,-28% (active),
COc1ccccc1/C=N\Nc1ccc([N+](=O)[O-])cn1,102%,107%,110%,101%,98.8%,102%,100%,98.5%,120%,102%,92.8%,109%,90.8%,111%,109%,90.4%,106%,106%,103%,
